{
  "source": "PubChem BioAssay (NCATS)",
  "note": "Inconclusive results are not listed. Where a call stands in place of a potency, no number is given. Calls of active or inactive are those of the source. The call rests on the fitted dose curve; in most records, active means well fitted curve in the direction sought with a large enough effect; inconclusive means small, poorly fitted or top-dose-only effect, or another doubt; inactive means no such curve, though single readings can be large; an effect the other way counts as inactive or inconclusive.",
  "data": [
    {"target": "Aldehyde dehydrogenase, mitochondrial (Homo sapiens) (UniProt P05091)", "test": "qHTS for Inhibitors of the Aldehyde Dehydrogenase Family (ALDH2) Primary screen (AID 2061308); further: nearly all actives have a fitted effect of over 55% in size", "settings": "ALDH2 enzyme inhibition qHTS, 1536-well; series mostly up to 56 µM", "values": [
      {"smiles": "O=S(=O)(Nc1ccc2ccccc2c1)c1ccc(NCc2cccc(Cl)c2O)cc1", "Potency": "inactive"},
      {"smiles": "c1ccc(CN(Cc2ccccc2)Cc2nnc(-c3cc4ccccc4[nH]3)o2)cc1", "Potency": "inactive"},
      {"smiles": "Cc1csc(CNc2ncnc3ccc(-c4ccc5c(c4)OCCO5)cc23)c1", "Potency": "inactive"},
      {"smiles": "Cn1c2cc(Br)sc2c2cnn(Cc3ccc(F)cc3)c(=O)c21", "Potency": "inactive"},
      {"smiles": "O=C(Cc1ccccc1)Nc1nnc(-c2ccncc2)s1", "Potency": "inactive"},
      {"smiles": "Cc1cc(NS(=O)(=O)c2cc3c(cc2F)NC(=O)CC3)ccc1F", "Potency": "inactive"},
      {"smiles": "C/C=C/c1ccc(O[C@@H]2O[C@H](CO)[C@@H](O)[C@H](O)[C@H]2O)c(OC)c1", "Potency": "inactive"},
      {"smiles": "Cn1ccc2cc(-c3ccc4ncnc(NCc5cccc(F)c5)c4c3)ccc21", "Potency": "inactive"},
      {"smiles": "O=C1CCCC2=C1C(c1cnccc1C(F)(F)F)N=C(Nc1nc3ccccc3o1)N2", "note": "(stereo not given)", "Potency": "inactive"},
      {"smiles": "CC1=CC2/C=C(\\C)CCC(O)C(=O)C(O)CC(=O)C23C(=O)NC(CC(C)C)C3C1C", "note": "(stereo not given)", "Potency": "inactive"},
      {"smiles": "COC(=O)c1c(-c2ccccc2)no[n+]1[O-]", "Potency": "inactive"},
      {"smiles": "Cc1ccc(OCCn2c(CCNC(=O)c3cccc4[nH]ccc34)nc3ccccc32)cc1", "Potency": "inactive"},
      {"smiles": "O=C(c1ccccc1O)N(Cc1ccccc1)Cc1ccccc1", "Potency": "inactive"},
      {"smiles": "CC(=O)Nc1cccc(S(=O)(=O)N2CCN(S(=O)(=O)c3c(F)cccc3F)CC2)c1", "Potency": "inactive"},
      {"smiles": "CCCc1cc(C)n(C)c(=O)c1CN(C)C(=O)c1cc(-c2ccc(N3CCN(C(C)C)CC3)nc2)cc2c1cnn2C(C)C", "Potency": "inactive"},
      {"smiles": "CC(O)C(O)/C=C/C=C/C(=O)O[C@@H]1C=C(C(=O)O)[C@](O)(CO)[C@@]2(C)CCCC(C)(C)[C@H]12", "note": "(stereo not given in full)", "Potency": "inactive"},
      {"smiles": "O=c1c2ccccc2nc2sc(NCc3ccc(Cc4ccccc4)cc3)nn12", "Potency": "inactive"},
      {"smiles": "C[C@H]1CC[C@@]2(OC1)O[C@H]1CC3[C@@H]4CC[C@@H]5C[C@@H](O[C@@H]6O[C@H](CO)[C@@H](O[C@@H]7O[C@H](CO[C@@H]8OC[C@@H](O)[C@H](O)[C@H]8O)[C@@H](O[C@@H]8O[C@H](CO)[C@H](O)[C@H](O)[C@H]8O)[C@H](O)[C@H]7O)[C@H](O)[C@H]6O)CC[C@]5(C)C4CC[C@]3(C)[C@H]1[C@@H]2C", "note": "(stereo not given in full)", "Potency": "inactive"},
      {"smiles": "Cc1ccc(-c2cc(C(=O)Nc3ccccc3)c3ccccc3n2)cc1C", "Potency": "inactive"},
      {"smiles": "CCNC(=O)c1ccc(-c2ccc3ncnc(NCc4ccc(C)o4)c3c2)o1", "Potency": "inactive"},
      {"smiles": "NC(=O)C1CCN(c2nc(-c3ccc(C(F)(F)F)cc3)cs2)CC1", "Potency": "inactive"},
      {"smiles": "Cc1ccnc(NC(=S)N2CCCN(c3cccc(C(F)(F)F)c3)CC2)c1", "Potency": "inactive"},
      {"smiles": "O=C(Nc1nnc(COc2ccc(Cl)cc2)s1)c1cccs1", "Potency": "inactive"},
      {"smiles": "COc1ccc(-c2nnc3n2N=C(c2cc(OC)ccc2OC)CS3)cc1", "Potency": "inactive"},
      {"smiles": "O=C(O)c1ccncc1Nc1nn(CCN2CCC(F)(F)CC2)c2ccc(F)cc12", "Potency": "inactive"},
      {"smiles": "C=C1C(=O)O[C@@H]2C[C@H](C)[C@@H]3CC(=O)[C@H](O)[C@@]3(C)C[C@H]12", "Potency": "inactive"},
      {"smiles": "CCOC(=O)c1csc(-n2nc(-c3ccc(F)c(F)c3)c(Cc3ccc(S(N)(=O)=O)cc3)c2N)n1", "Potency": "inactive"},
      {"smiles": "COC(=O)c1ccc(N2CCN(S(=O)(=O)c3ccc4c(c3)CC(=O)N4)CC2)cc1", "Potency": "inactive"},
      {"smiles": "COc1cc(O)c(C(CC(=O)N2CCOCC2)c2ccc3c(c2)OCO3)c(OC)c1", "note": "(stereo not given)", "Potency": "inactive"},
      {"smiles": "O=C1Nc2ccccc2/C1=C/c1ccc[nH]1", "Potency": "inactive"},
      {"smiles": "Cc1cccc(C)c1-n1c(SCC(=O)Nc2ccc(F)cc2)nnc1-c1cccc([S+](=O)([O-])N2CCCC2)c1", "Potency": "inactive"},
      {"smiles": "Cc1cccc(-n2cnc3cc(C(=O)NC(C)(C)C)ccc32)c1", "Potency": "inactive"},
      {"smiles": "Cc1cc(C)nc(NC(=S)N2CCN(S(=O)(=O)c3cccc(C(F)(F)F)c3)CC2)c1", "Potency": "inactive"},
      {"smiles": "Cc1cc(C)c(-c2nnc(NC(=O)Nc3ccc4ccccc4c3)s2)c(C)c1", "Potency": "inactive"},
      {"smiles": "Cc1c(P(=S)(c2ccccc2)c2ccccc2)c2ccccc2n1C(=O)NCc1ccccc1", "Potency": "inactive"},
      {"smiles": "CCCn1c(-c2ccc(F)cc2)nc2c(NC(C)CN(C)C)nc(C)nc21", "note": "(stereo not given)", "Potency": "inactive"},
      {"smiles": "O=C(Nc1ccc(-c2nc3ccccc3[nH]2)cc1)c1ccc(Oc2ccccc2)cc1", "Potency": "inactive"},
      {"smiles": "C[C@@H]1O[C@@H](O[C@H]2[C@H](O[C@H]3CC[C@@]4(C)C(CC[C@]5(C)C4CC=C4[C@@H]6CC(C)(C)CC[C@]6(C(=O)O)CC[C@]45C)[C@]3(C)CO)OC[C@H](O)[C@@H]2O)[C@H](O)[C@H](O[C@@H]2OC[C@@H](O)[C@H](O)[C@H]2O)[C@H]1O", "note": "(stereo not given in full)", "Potency": "inactive"},
      {"smiles": "Cc1ccc(-n2cnc3cc(C(=O)N4CCCCC4)ccc32)cc1", "Potency": "inactive"},
      {"smiles": "O=C(OCC#CCSc1nnc(-c2cccc3ccccc23)o1)c1ccccc1", "Potency": "inactive"}
    ]},
    {"target": "Retinaldehyde dehydrogenase 3 (Homo sapiens) (UniProt P47895)", "test": "qHTS for Inhibitors of the Aldehyde Dehydrogenase Family (ALDH1A3) Primary screen (AID 2061315)", "settings": "ALDH inhibition qHTS; series mostly up to 56 µM", "values": [
      {"smiles": "O=S(=O)(Nc1ccc2ccccc2c1)c1ccc(NCc2cccc(Cl)c2O)cc1", "Potency": "inactive"},
      {"smiles": "c1ccc(CN(Cc2ccccc2)Cc2nnc(-c3cc4ccccc4[nH]3)o2)cc1", "Potency": "inactive"},
      {"smiles": "Cc1csc(CNc2ncnc3ccc(-c4ccc5c(c4)OCCO5)cc23)c1", "Potency": "inactive"},
      {"smiles": "Cn1c2cc(Br)sc2c2cnn(Cc3ccc(F)cc3)c(=O)c21", "Potency": "inactive"},
      {"smiles": "O=C(Cc1ccccc1)Nc1nnc(-c2ccncc2)s1", "Potency": "inactive"},
      {"smiles": "Cc1cc(NS(=O)(=O)c2cc3c(cc2F)NC(=O)CC3)ccc1F", "Potency": "inactive"},
      {"smiles": "C/C=C/c1ccc(O[C@@H]2O[C@H](CO)[C@@H](O)[C@H](O)[C@H]2O)c(OC)c1", "Potency": "inactive"},
      {"smiles": "Cn1ccc2cc(-c3ccc4ncnc(NCc5cccc(F)c5)c4c3)ccc21", "Potency": "inactive"},
      {"smiles": "O=C1CCCC2=C1C(c1cnccc1C(F)(F)F)N=C(Nc1nc3ccccc3o1)N2", "note": "(stereo not given)", "Potency": "inactive"},
      {"smiles": "CC1=CC2/C=C(\\C)CCC(O)C(=O)C(O)CC(=O)C23C(=O)NC(CC(C)C)C3C1C", "note": "(stereo not given)", "Potency": "inactive"},
      {"smiles": "COC(=O)c1c(-c2ccccc2)no[n+]1[O-]", "Potency": "inactive"},
      {"smiles": "Cc1ccc(OCCn2c(CCNC(=O)c3cccc4[nH]ccc34)nc3ccccc32)cc1", "Potency": "inactive"},
      {"smiles": "O=C(c1ccccc1O)N(Cc1ccccc1)Cc1ccccc1", "Potency": "inactive"},
      {"smiles": "CC(=O)Nc1cccc(S(=O)(=O)N2CCN(S(=O)(=O)c3c(F)cccc3F)CC2)c1", "Potency": "inactive"},
      {"smiles": "CCCc1cc(C)n(C)c(=O)c1CN(C)C(=O)c1cc(-c2ccc(N3CCN(C(C)C)CC3)nc2)cc2c1cnn2C(C)C", "Potency": "inactive"},
      {"smiles": "CC(O)C(O)/C=C/C=C/C(=O)O[C@@H]1C=C(C(=O)O)[C@](O)(CO)[C@@]2(C)CCCC(C)(C)[C@H]12", "note": "(stereo not given in full)", "Potency": "inactive"},
      {"smiles": "O=c1c2ccccc2nc2sc(NCc3ccc(Cc4ccccc4)cc3)nn12", "Potency": "inactive"},
      {"smiles": "C[C@H]1CC[C@@]2(OC1)O[C@H]1CC3[C@@H]4CC[C@@H]5C[C@@H](O[C@@H]6O[C@H](CO)[C@@H](O[C@@H]7O[C@H](CO[C@@H]8OC[C@@H](O)[C@H](O)[C@H]8O)[C@@H](O[C@@H]8O[C@H](CO)[C@H](O)[C@H](O)[C@H]8O)[C@H](O)[C@H]7O)[C@H](O)[C@H]6O)CC[C@]5(C)C4CC[C@]3(C)[C@H]1[C@@H]2C", "note": "(stereo not given in full)", "Potency": "inactive"},
      {"smiles": "Cc1ccc(-c2cc(C(=O)Nc3ccccc3)c3ccccc3n2)cc1C", "Potency": "inactive"},
      {"smiles": "CCNC(=O)c1ccc(-c2ccc3ncnc(NCc4ccc(C)o4)c3c2)o1", "Potency": "inactive"},
      {"smiles": "NC(=O)C1CCN(c2nc(-c3ccc(C(F)(F)F)cc3)cs2)CC1", "Potency": "inactive"},
      {"smiles": "Cc1ccnc(NC(=S)N2CCCN(c3cccc(C(F)(F)F)c3)CC2)c1", "Potency": "inactive"},
      {"smiles": "O=C(Nc1nnc(COc2ccc(Cl)cc2)s1)c1cccs1", "Potency": "inactive"},
      {"smiles": "COc1ccc(-c2nnc3n2N=C(c2cc(OC)ccc2OC)CS3)cc1", "Potency": "inactive"},
      {"smiles": "O=C(O)c1ccncc1Nc1nn(CCN2CCC(F)(F)CC2)c2ccc(F)cc12", "Potency": "inactive"},
      {"smiles": "C=C1C(=O)O[C@@H]2C[C@H](C)[C@@H]3CC(=O)[C@H](O)[C@@]3(C)C[C@H]12", "Potency": "inactive"},
      {"smiles": "CCOC(=O)c1csc(-n2nc(-c3ccc(F)c(F)c3)c(Cc3ccc(S(N)(=O)=O)cc3)c2N)n1", "Potency": "inactive"},
      {"smiles": "COC(=O)c1ccc(N2CCN(S(=O)(=O)c3ccc4c(c3)CC(=O)N4)CC2)cc1", "Potency": "inactive"},
      {"smiles": "COc1cc(O)c(C(CC(=O)N2CCOCC2)c2ccc3c(c2)OCO3)c(OC)c1", "note": "(stereo not given)", "Potency": "inactive"},
      {"smiles": "O=C1Nc2ccccc2/C1=C/c1ccc[nH]1", "Potency": "inactive"},
      {"smiles": "Cc1cccc(C)c1-n1c(SCC(=O)Nc2ccc(F)cc2)nnc1-c1cccc([S+](=O)([O-])N2CCCC2)c1", "Potency": "inactive"},
      {"smiles": "Cc1cccc(-n2cnc3cc(C(=O)NC(C)(C)C)ccc32)c1", "Potency": "inactive"},
      {"smiles": "Cc1cc(C)nc(NC(=S)N2CCN(S(=O)(=O)c3cccc(C(F)(F)F)c3)CC2)c1", "Potency": "inactive"},
      {"smiles": "Cc1cc(C)c(-c2nnc(NC(=O)Nc3ccc4ccccc4c3)s2)c(C)c1", "Potency": "inactive"},
      {"smiles": "Cc1c(P(=S)(c2ccccc2)c2ccccc2)c2ccccc2n1C(=O)NCc1ccccc1", "Potency": "inactive"},
      {"smiles": "CCCn1c(-c2ccc(F)cc2)nc2c(NC(C)CN(C)C)nc(C)nc21", "note": "(stereo not given)", "Potency": "inactive"},
      {"smiles": "O=C(Nc1ccc(-c2nc3ccccc3[nH]2)cc1)c1ccc(Oc2ccccc2)cc1", "Potency": "inactive"},
      {"smiles": "C[C@@H]1O[C@@H](O[C@H]2[C@H](O[C@H]3CC[C@@]4(C)C(CC[C@]5(C)C4CC=C4[C@@H]6CC(C)(C)CC[C@]6(C(=O)O)CC[C@]45C)[C@]3(C)CO)OC[C@H](O)[C@@H]2O)[C@H](O)[C@H](O[C@@H]2OC[C@@H](O)[C@H](O)[C@H]2O)[C@H]1O", "note": "(stereo not given in full)", "Potency": "inactive"},
      {"smiles": "Cc1ccc(-n2cnc3cc(C(=O)N4CCCCC4)ccc32)cc1", "Potency": "inactive"},
      {"smiles": "O=C(OCC#CCSc1nnc(-c2cccc3ccccc23)o1)c1ccccc1", "Potency": "inactive"}
    ]}
  ]
}
